# KDM5B inh: inhibitors of human KDM5B histone demethylase; KDM5B demethylase, FDH-coupled NADH fluorescence (FDH is formaldehyde dehydrogenase); Potency, µM (series often up to 57.7 µM), most hits filed as inhibitors; hit rate 2.6% among 220,000; active means well fitted inhibition curve with a large enough effect; inconclusive means small, poorly fitted or top-dose-only effect; inactive means no such curve, though single readings can be large or run the other way; further: potency means the concentration at half of the fitted maximal effect; 0% is about no effect; nearly all actives have a fitted effect of over 70% in size
# Target sequence (Q9UGL1 whole entry, looked up): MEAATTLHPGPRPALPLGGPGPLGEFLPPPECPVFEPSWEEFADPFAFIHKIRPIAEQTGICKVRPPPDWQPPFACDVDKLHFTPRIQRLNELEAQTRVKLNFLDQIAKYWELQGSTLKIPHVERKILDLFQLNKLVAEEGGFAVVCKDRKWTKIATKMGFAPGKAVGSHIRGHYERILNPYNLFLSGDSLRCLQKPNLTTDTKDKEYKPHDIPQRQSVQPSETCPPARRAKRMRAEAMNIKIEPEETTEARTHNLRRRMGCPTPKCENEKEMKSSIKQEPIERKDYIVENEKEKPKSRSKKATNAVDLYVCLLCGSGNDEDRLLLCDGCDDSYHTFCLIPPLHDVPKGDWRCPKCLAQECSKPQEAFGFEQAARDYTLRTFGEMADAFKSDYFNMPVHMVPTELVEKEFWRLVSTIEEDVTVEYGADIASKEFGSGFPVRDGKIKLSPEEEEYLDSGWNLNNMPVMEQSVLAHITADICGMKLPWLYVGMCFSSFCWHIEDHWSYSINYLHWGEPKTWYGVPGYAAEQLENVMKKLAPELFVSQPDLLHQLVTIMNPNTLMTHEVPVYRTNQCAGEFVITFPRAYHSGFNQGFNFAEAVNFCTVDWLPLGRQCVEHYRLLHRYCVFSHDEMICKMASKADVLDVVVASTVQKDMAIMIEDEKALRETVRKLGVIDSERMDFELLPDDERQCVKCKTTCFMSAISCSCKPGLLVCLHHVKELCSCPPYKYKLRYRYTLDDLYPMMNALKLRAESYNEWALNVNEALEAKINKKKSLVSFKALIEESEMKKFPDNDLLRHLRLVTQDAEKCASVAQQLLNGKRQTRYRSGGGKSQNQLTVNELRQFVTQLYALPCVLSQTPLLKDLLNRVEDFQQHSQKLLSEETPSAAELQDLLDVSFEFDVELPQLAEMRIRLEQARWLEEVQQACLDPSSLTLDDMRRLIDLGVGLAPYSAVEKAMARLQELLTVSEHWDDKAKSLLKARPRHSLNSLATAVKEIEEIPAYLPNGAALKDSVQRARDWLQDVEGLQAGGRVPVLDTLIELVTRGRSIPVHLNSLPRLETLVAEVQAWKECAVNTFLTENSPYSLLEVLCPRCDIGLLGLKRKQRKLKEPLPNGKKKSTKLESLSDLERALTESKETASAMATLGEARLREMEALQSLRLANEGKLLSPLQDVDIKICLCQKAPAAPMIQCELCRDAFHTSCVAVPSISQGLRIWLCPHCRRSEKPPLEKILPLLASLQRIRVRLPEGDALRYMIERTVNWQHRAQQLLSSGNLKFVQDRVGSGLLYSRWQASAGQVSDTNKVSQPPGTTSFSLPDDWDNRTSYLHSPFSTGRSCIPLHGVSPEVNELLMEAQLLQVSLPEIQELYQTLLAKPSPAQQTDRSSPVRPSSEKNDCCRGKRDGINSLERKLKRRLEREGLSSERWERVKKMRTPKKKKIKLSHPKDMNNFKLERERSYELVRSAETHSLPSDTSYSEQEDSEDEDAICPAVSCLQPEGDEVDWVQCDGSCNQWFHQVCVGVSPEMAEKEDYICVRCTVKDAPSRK
#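 Coupled FDH/NAD⁺ fluorescence readout. KDM5BΔAP 200 nM final; compound titration, 10 min RT preincubation; substrate mix 12.5 µM H3K4me3, 25 µM 2-OG, 50 µM Fe(II), 100 µM ascorbate, 0.25 mM NAD⁺, 0.25 U/mL FDH; ΔRFU over 30 min.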
# IP6K1 inh: inhibitors of human IP6K1 | activity change, % (series mostly up to about 58 µM) | Q92551 | IP6K1 kinase, ADP-Glo luminescence, 2 h; stronger effect = lower value | hit rate 0.81% among 140,000; in the data active means activity change below about -25%; further: on the % scale 0 is the no-effect control and ±100 the full control effect
#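 ADP-Glo luminescence measures ADP made by human IP6K1 during a 2 h RT reaction with ATP/IP6 (mix at 1.3 mM/130 uM); top library doses 57.5 and 19.1 uM final.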
# * hit, by the source's call; i = inactive; ? = inconclusive; . = not tested or not shown. Shown are actives, neighbours in structure and some others; about 2.7% of the full set was active somewhere.
SMILES,KDM5B inh,IP6K1 inh
Cc1nn(-c2ccccc2)c2c1C(C)N(C1CN([S+](=O)([O-])c3ccccc3)C1)C2=O (stereo unspecified),.,13.0
O=C(O)c1ccc(COc2cccc(/C=N/O)c2)cc1,i,.
CSc1ccc(-c2ccc3c(c2)C(=O)N2CCN(C(=O)C4CCCCC4)C[C@@H]2C(=O)N3)cc1,28.2µM*,-0.4
Cc1ccc(B(O)O)c2cccnc12,i,.
C=C(C)Cn1c(N(CC)CC)nc2c1c(=O)n(C)c(=O)n2C,i,.
FC(F)(F)c1cc(Cl)c2nc(C34CC5CC(CC(C5)C3)C4)cn2c1,i,.
CNc1nc2c(c(=O)n(C)c(=O)n2C)n1Cc1cccc(C)c1,i,.
COc1ccc(-c2nc(-c3c(C)noc3C)cc3cc(CO)oc23)cn1,35.5µM*,10.8
Cn1cc(CN[C@H]2[C@H](O)[C@H](O)C[C@@H]2c2ccc(N3CCOCC3)nc2)cn1,39.8µM*,-1.0
O=C(CCc1ncc(-c2ccc(F)cc2)o1)NCc1ccc(Cl)cc1,i,.
O=C(Nc1ccccc1F)Nc1ccccc1SCc1cc(=O)n2ccccc2n1,i,.
O=C(Cc1ccccc1)N1CCCC2(C1)Nc1cccnc1NC2=NC1CCCC1 (stereo unspecified),28.2µM*,2.6
O=C(Nc1ccccc1)c1cc2cc(Br)ccc2oc1=O,i,.
O=C(NCCc1ccccc1)c1ccc2nnc(-c3cc[nH]c3)n2c1,.,7.7
Cc1cccc(Nc2nc(NC3CCCCCC3)nc3c2cnn3-c2ccccc2)c1,i,.
CCOCCCNC(=O)CSCCCC(=O)Nc1c(C)cc(C)cc1C,i,.
COc1ccc(F)cc1-c1ccc(CN2CCCCC2C(=O)N2CCc3ccccc3C2)cc1 (stereo unspecified),.,-7.2
O=C(Cc1cccs1)N1CCCN(CCc2ccccc2)c2ccccc21,22.4µM*,-4.3
Cc1ccccc1-c1cnc2[nH]cc(CC(=O)N3CCCC3)c2c1,?,-9.7
COc1ccc(CC(=O)N2CCCN(c3cc(-c4ccccc4)[nH]n3)CC2)cc1,22.4µM*,7.6
Cc1ccc(C(=O)N2CCC(N3CCCCCC3=O)CC2)cc1,35.5µM*,21.4
COc1ccc(-c2nccn3cc(C(=O)Nc4ccc(OC)c(OC)c4)nc23)cc1,i,-0.3
CCN(Cc1ccncc1)Cc1cn(-c2ccccc2)nn1,?,6.6
CC(C)Nc1nccc(C2(c3ccccc3Cl)CCNCC2)n1,?,-3.2
O=C(NC1CCCN(c2cc(-c3ccc(F)cc3)[nH]n2)C1)c1ccc2cc[nH]c2c1 (stereo unspecified),?,10.6
SMILES,KDM5B inh,IP6K1 inh
CC(=O)Nc1c(S(=O)(=O)c2ccc(C)cc2)c(C)c(C)n1Cc1ccccc1,i,.
CCCNc1c(NS(=O)(=O)c2ccc(OC)cc2)c(=O)oc2ccccc12,i,.
Cc1ccccc1C(=O)N1CCC(C(=O)N2CCC(N3Cc4ccccc4C3=O)CC2)CC1,.,2.4
CN1CCN(C(=O)N2Cc3ccccc3OC3(CCN(C(=O)N(C)C)CC3)C2)CC1,i,17.4
NC(=O)COc1ccc(C(=O)N[C@@H]2CN(Cc3ccccn3)CCC[C@H]2O)cc1,31.6µM*,9.3
COc1ccc(C(=O)Nc2ccc(-c3noc([C@@H]4CCCN4Cc4ccc(F)c(F)c4)n3)cn2)cc1,28.2µM*,-10.1
CC1(C)Cc2c(sc3c2c2nc(Cc4ccccc4)nn2c(=O)n3CC(=O)N2CCCCC2)CO1,i,.
COCCNC(=O)Cc1c[nH]c2ncc(-c3cccnc3)cc12,i,4.2
COc1ccccc1C(=O)Nc1ccc(NC(=O)c2cccs2)cc1,i,-3.7
FC(F)(F)c1ccnc(NCc2ccc(Cl)cc2)n1,i,.
COc1cc(-c2onc(C)c2C(=O)NCCSC)cc(OC)c1OC,31.6µM*,-1.6
COCCn1cnc2ccc(-c3ccc(F)cc3)nc2c1=O,35.5µM*,-1.2

# Screens deposited in PubChem by National Center for Advancing Translational Sciences (NCATS).
